Paper PMC5540273 (PLoS ONE, 2017)

Columns and labels:
Conditions in all cases: concentration: 1 μM, replicates: in singlicate; n = 1
CDKL2 = test system: CDKL2
CDKL3 = test system: CDKL3
CDKL5 = test system: CDKL5
CHEK1 = test system: CHEK1
CHEK2 = test system: CHEK2
CIT = test system: CIT
CLK1 = test system: CLK1
CLK2 = test system: CLK2
CLK3 = test system: CLK3
CLK4 = test system: CLK4
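Also: KINOMEscan kinase panel screen.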

SMILES	%Inh (CDKL2) [%]	%Inh (CDKL3) [%]	%Inh (CDKL5) [%]	%Inh (CHEK1) [%]	%Inh (CHEK2) [%]	%Inh (CIT) [%]	%Inh (CLK1) [%]	%Inh (CLK2) [%]	%Inh (CLK3) [%]	%Inh (CLK4) [%]
CCc1nc(-c2cccc(C)c2)c(-c2ccnc(NC(=O)c3ccccc3)c2)s1	0	0	10	0	34	42	0	0	0	16
COc1ccc(NC(=O)Nc2ccc(C)c(-c3ccc(C(=O)Nc4ccncc4)cc3)c2)cc1 [GSK1398475]	30	0	0	11	0	69	28	0	4	5
O=C(Nc1n[nH]c2nc(-c3ccco3)c(Br)cc12)c1ccc(CN2CCCC2)cc1.O=C(O)[C@H](O)[C@@H](O)C(=O)O [SB-742352]	62	0	0	0	0	0	16	12	0	8
Cl.c1ccc(Cn2ncc3cc(Nc4ncnc5ccccc45)ccc32)cc1 [GW273749]	8	0	3	0	30	26	42	6	0	4
c1ccc(-c2ccc3c(-c4ccnc(Nc5ccc6c(c5)OCCO6)n4)cnn3n2)cc1 [GW818941]	16	0	0	0	0	6	52	42	0	58
